# Measured values published in PubChem BioAssay (NCI).
# About 83,000 compounds went through this panel and 20% of them were active in at least one assay; those are over-represented in the sample as a whole.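 The endpoint reported here, percent growth, reads 100 for growth as untreated, 0 for no net growth and -100 for all cells dead.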 Values without a mark were called inactive. Active and inactive are the calls of the source. How the source made its calls: active means growth percent below 10; inactive means the rest.
# Assays:
# Test in all cases: NCI-60 one-dose screen, 48 h (100 = growth as untreated, 0 = no growth, -100 = all killed)
# Details in all cases: 10 µM unless noted
# SR leukemia = system: SR leukemia
# RPMI-8226 leukemia = system: RPMI-8226 leukemia
# OVCAR-8 ovarian = system: OVCAR-8 ovarian
# OVCAR-5 ovarian = system: OVCAR-5 ovarian
# OVCAR-4 ovarian = system: OVCAR-4 ovarian
# SK-OV-3 ovarian = system: SK-OV-3 ovarian
# IGROV1 ovarian = system: IGROV1 ovarian
# OVCAR-3 ovarian = system: OVCAR-3 ovarian
# HS 578T breast = system: HS 578T breast
# NCI/ADR-RES ovarian = system: NCI/ADR-RES ovarian
Structure (SMILES),growth (SR leukemia),growth (RPMI-8226 leukemia),growth (OVCAR-8 ovarian),growth (OVCAR-5 ovarian),growth (OVCAR-4 ovarian),growth (SK-OV-3 ovarian),growth (IGROV1 ovarian),growth (OVCAR-3 ovarian),growth (HS 578T breast),growth (NCI/ADR-RES ovarian)
CC1=C(C)C(=O)C(Nc2cccc(C(=O)OC(C)(C)C)c2)=C(Cl)C1=O,16.3%,10.3%,92.9%,106%,80.2%,103%,12.4%,101%,97.2%,97.6%
C=C(C)[C@@H]1CC[C@]2(C(=O)N3CCN(C)CC3)CC[C@]3(C)[C@H](CC[C@@H]4[C@@]5(C)CC[C@H](OP(=O)(OCC)OCC)C(C)(C)[C@@H]5CC[C@]43C)[C@@H]12,-26.6% (active),35.2%,84.3%,105%,91.2%,104%,92.9%,100%,87.6%,82.4%
C=C(C)[C@@H]1CC[C@]2(COCCCNCCCN)CC[C@]3(C)[C@H](CC[C@@H]4[C@@]5(C)CC[C@H](O)C(C)(C)[C@@H]5CC[C@]43C)[C@@H]12,-33.1% (active),-35.3% (active),-40.4% (active),-95.3% (active),-68.5% (active),105%,-82.9% (active),-77.5% (active),-49.1% (active),-65.5% (active)
Cn1c(SCC(=O)c2ccc(Br)cc2)nc2ccccc2c1=O,89.6%,77.7%,96.8%,106%,81.8%,98.9%,90.5%,102%,102%,96.5%
COc1ccc(C2CC(c3cccc(OCCCCOc4cccc(C5=NN(C(C)=O)C(c6ccc(OC)cc6)C5)c4)c3)=NN2C(C)=O)cc1 (centres undefined),39.3%,33.8%,68.2%,96.2%,20%,83.5%,83.8%,68.2%,89.3%,75.7%
COc1cccc(N2CCN(C3=C(Cl)C(=O)c4ncccc4C3=O)CC2)c1,4.42% (active),55.8%,82.8%,124%,80.5%,93.8%,80.8%,–,84.4%,–
Brc1cc(-c2cc(-c3ccc4c(c3)OCCO4)[nH]n2)cs1,14.2%,29.9%,51.8%,75.8%,83.5%,62.5%,50.8%,–,61.1%,–
O=C(CSc1nc2ccccc2c(=O)n1-c1ccccc1)N/N=C/c1ccc(Oc2ccc(Br)cc2)cc1,73.4%,68.3%,63.3%,94%,81.7%,84.5%,65.6%,117%,60.8%,55.2%
Cc1cc2nc3c4cc(C#N)ccc4n(CCN(C)C)c3nc2cc1C,0.51% (active),-17.7% (active),-33.2% (active),6.4% (active),0.732% (active),-4.4% (active),-1.99% (active),–,-15% (active),–
CN(C)S(=O)(=O)c1ccc(-c2nc(C(Cl)Cl)nc3cc(-c4ccccc4)nn23)cc1,36.2%,86.8%,60.7%,90%,90.5%,92.2%,66%,93.5%,109%,69.5%
COc1cc2cc(Oc3ccc(NC(=O)c4cc(C(F)(F)F)cc(C(F)(F)F)c4)cc3)c(C)nc2cc1OCCN1CCOCC1,20.6%,24.6%,80.1%,95.7%,48.8%,87.5%,85.6%,78.9%,36.7%,62.4%
COc1ccc(-c2cnc(NC(=O)CCCCCCNC(=O)C(O)(O)C(F)(F)F)s2)cc1,13.2%,14%,-3.57% (active),4.6% (active),-9.83% (active),-19.3% (active),-18.7% (active),-50.6% (active),9.86% (active),-2.38% (active)
C=CCSC1=NC2C(N(CC)C(=O)N2CC)N1/N=C/C=C/c1ccccc1OC (centres undefined),16.9%,53.7%,83.5%,105%,79.9%,99.8%,69%,54.6%,82.4%,53.3%
